Compound activity deposited in PubChem BioAssay by National Center for Advancing Translational Sciences (NCATS).
D2 ag-1: D2 dopamine receptor (human) agonism; P14416; HEK293 T-REx D2 cells, calcium flux agonist mode; activation, % at 2 µM; 0.53% of 340,000 active; AID 485358;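 active means activation over 3 SD above normal in the single-dose calcium agonist read, cut at about 30% in these data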; further: 0% is about no effect
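Agonism is scored from calcium flux in a force-coupled, inducible HEK293 cell line expressing D2, read kinetically for 180 s after compound addition against dopamine controls.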
D2 PAM-1: positively modulates the human D2 dopamine receptor allosterically. P14416. HEK293 T-REx D2, calcium flux, EC20 dopamine potentiation. potentiation, % at 10 µM. 0.34% of 340,000 active. AID 485347;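 active means potentiation over 3 SD above the plate norm, cut at about 30% in these data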; further: 0% is about no effect
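Calcium flux readout, no-wash dye, 1 read/s. Inducible HEK293 Trex D2 line, overnight 30 C. Compound alone 180 s (agonist flags), then EC20 dopamine, another 180 s to score potentiation.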
B2AR arrestin: recruits beta-arrestin to the human beta2-adrenergic receptor; beta-arrestin recruitment to beta2AR, cell-based reporter; Potency, µM (series often up to 46.1 µM), for inactives: at the highest dose activation, usual class: activators; 0.02% of 330,000 active; AID 492947; active means well fitted activation curve with a large enough effect; inconclusive means small, poorly fitted or top-dose-only effect;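 further: potency means the concentration at half of the fitted maximal effect; 0% = DMSO controls and full agonism = EC100 isoproterenol or metaproterenol; nearly all actives have a fitted effect of over 65% in size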
Target sequence (P07550 whole entry, looked up): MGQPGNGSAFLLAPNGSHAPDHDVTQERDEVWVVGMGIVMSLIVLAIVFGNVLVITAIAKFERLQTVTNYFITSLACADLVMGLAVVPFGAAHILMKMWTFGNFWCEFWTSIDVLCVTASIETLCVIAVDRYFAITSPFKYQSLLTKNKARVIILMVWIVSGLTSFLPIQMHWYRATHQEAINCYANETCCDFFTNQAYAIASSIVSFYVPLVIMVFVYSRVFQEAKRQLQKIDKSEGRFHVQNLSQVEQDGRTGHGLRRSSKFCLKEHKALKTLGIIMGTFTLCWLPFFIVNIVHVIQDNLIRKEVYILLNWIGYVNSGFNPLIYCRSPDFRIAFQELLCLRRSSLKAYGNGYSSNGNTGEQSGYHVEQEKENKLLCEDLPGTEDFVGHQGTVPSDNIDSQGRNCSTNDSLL
D2 ag-2: human D2 receptor agonism in beta-arrestin assay. P14416. DiscoveRx PathHunter D2 beta-arrestin, luminescence, 90 min; 100% = 57 uM dopamine signal. activation, % (test concentration not listed). 0.084% of 360,000 active. AID 624465; in the data active means activation above about 40%; inconclusive means between about 15% and that limit
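DiscoveRx PathHunter D2 beta-arrestin cells (2,100/well) attached overnight, then compound-stimulated 90 min at 37 C in HBSS/10 mM HEPES/0.1% Tween-20 buffer; beta-galactosidase complementation read by luminescence after 1 h at ambient temperature. Dopamine 57 uM final (EC100) as control.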
D2 antag: antagonists of human D2 dopamine receptor. P14416. HEK293 TREx D2 cells, calcium flux, dopamine EC80. inhibition, % at 10 µM. 2% of 340,000 active; in the data active means inhibition above about 30%; inactive means below that, where a call was filed; further: 0% is about no effect
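Inhibition of EC80 dopamine-driven calcium flux, recorded kinetically, defines activity here; cells are a tetracycline-induced HEK293 T-REx line expressing force-coupled D2.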
D2 PAM-2: potentiates the human D2 dopamine receptor allosterically. DiscoveRx D2 beta-arrestin cells, luminescence, 90 min; 100% = 57 uM dopamine signal. potentiation, % (no concentration beside the values). 0.23% of 360,000 active. AID 624464; in the data active means potentiation above about 50%; inconclusive means mostly about 30% to 49%
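D2 cells co-treated with compound plus 50 nM dopamine (EC20) for 90 min at 37 deg C to detect potentiation. Beta-arrestin recruitment was read as enzyme-fragment luminescence after 1 h at ambient temperature. Full response was set by 57 uM dopamine.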
Starred values were filed as active, the others as inactive; ? = inconclusive; . = no result shown. The list is not random: actives were taken first. Their share in the collection is about 2.4%.

SMILES	D2 ag-1	D2 PAM-1	B2AR arrestin	D2 ag-2	D2 antag	D2 PAM-2
C=CCc1ccccc1OCCNCc1ccccc1	0.1	-11.6	0.0%	3.1	69.0*	-19.7
NNC(=O)c1cc(S(=O)(=O)N2CCOCC2)c[nH]1	-0.1	2.7	-0.1%	-4.9	-5.5	-2.4
Cc1[nH]c2ccccc2c1C(=O)CN1CCN(C/C=C/c2ccccc2)CC1	0.4	-30.3	-0.6%	-6.0	80.3*	-44.1
CCN1C(=O)[C@H]2[C@@H](c3ccc(OC)cc3)N[C@]3(CCCN(CCC(C)C)C3=O)[C@H]2C1=O	.	.	.	-3.8	.	-2.0
OCCN1CCN(Cc2cc(Cl)c3cccnc3c2O)CC1	-0.3	-9.3	?	0.5	3.1	-24.3
COc1ccc(C(=O)/C=C/Nc2ccc([N+](=O)[O-])cc2C)cc1OC	0.5	0.4	0.0%	-2.4	40.0*	-10.5
Cc1ccc(S(=O)(=O)Nc2ccc3c(c2)nc(CCN2CCCCC2)n3C)cc1	-0.5	-26.6	-0.8%	-3.6	20.2	-8.7
CCCn1c(C)nc2cc(Cl)c(N3CCN(c4nc(-c5ccc(C)cc5)cs4)CC3)cc21	-0.4	3.1	-0.8%	-2.5	40.0*	-10.5
c1ccc(Cc2nnc3n2CCCCC3)cc1	0.0	-3.7	0.0%	-1.3	-7.4	-14.5
Cc1ccccc1NC(=O)Cn1c(=O)n(CCc2ccccc2)c(=O)c2sc3ccccc3c21	-0.8	0.8	.	.	.	.
O=C(c1cccc(S(=O)(=O)N2CCOCC2)c1)N1CCN(S(=O)(=O)c2cccs2)CC1	3.6	-0.5	0.3%	-3.2	41.6*	-5.7
Cc1ccc(NC(=O)COc2coc(CN3CCN(c4ccccc4)CC3)cc2=O)cc1	10.6	-6.1	0.1%	0.6	9.1	-9.6
FC(F)Sc1ccc(NC(=S)NCC2CCCCC2)cc1	7.9	-14.1	-0.3%	2.2	31.9*	-20.6
COc1ccc(C(=O)COC(=O)CN2C(=O)C3C4C=CC(C5CC45)C3C2=O)cc1 (stereo not drawn)	0.4	1.4	-0.3%	-2.3	-3.5	4.9
O=C(Nc1nnc(-c2ccncc2)s1)C1CCCO1 (stereo not drawn)	-1.5	3.7	-0.2%	-1.8	-29.3	-20.5
Cc1ccc(S(=O)(=O)Cc2ccc(C(=O)NCCCN3CCCC3=O)o2)cc1	0.9	-3.1	-0.3%	-3.3	34.0*	1.1
Cc1ccc(Nc2c(-c3ccc(C)o3)nc3ncccn23)cc1	0.8	12.8	0.7%	8.1	-7.2	5.2
Cc1ccc(/C=N/n2cnc3sc4c(c3c2=O)CCCC4)o1	1.1	1.4	-0.5%	-2.3	-3.6	-17.8
COc1ccc(C(=O)NCC(C)C)c(OC)c1	0.9	44.3*	-0.4%	-0.6	-6.3	-3.1
Cc1ccc(C)c(NC(=S)c2ccccn2)c1	-0.5	-0.3	11.2µM*	-6.4	-3.9	1.6
Cc1cccc(NC(=O)c2nc[nH]c2C(=O)N2CCc3ccccc3C2)c1	-0.1	-27.5	0.1%	-1.3	85.9*	-25.1
OCCN1CCN(c2ncnc3nc[nH]c23)CC1	1.2	-8.8	0.2%	-2.4	33.9*	-3.2
c1ccc2c(c1)Nc1cc3ccccc3cc1O2	.	.	.	?	.	90.6*
CCCc1cc(SCC(=O)Nc2c(C)n(C)n(-c3ccccc3)c2=O)n2c(nc3ccccc32)c1C#N	-1.8	-0.8	3.55µM*	0.0	-13.0	-9.1
COC(=O)N(NC(=O)C(O)(c1ccccc1)c1ccccc1)c1ccccc1	1.1	-1.9	2.3%	-3.9	-3.9	-21.5
Cc1cc(C)nc(N(C#N)Cc2ccccc2C)n1	-0.2	-2.8	0.0%	0.0	49.8*	-5.3
